Measurements from PubChem BioAssay (NCI).
The panel holds about 79,000 compounds, 15% with a hit somewhere; the sample as a whole holds those more often. Rule as the data show it: active = growth inhibition above about 70%; inactive = the rest.

How the values were obtained:
[1] = NCI Yeast Anticancer Drug Screen. Data for the rad50 strain (AID 155);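 also: 0% = growth of vehicle-only cultures of the same strain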; conditions: S. cerevisiae rad50 strain growth inhibition; at 50.0 µM; active compounds read high
Method in brief: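 Relative growth inhibition (compound vs vehicle) was measured in yeast with a defined repair-gene alteration.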

[2] = NCI Yeast Anticancer Drug Screen. Data for the mec2-1 strain (AID 157); conditions: S. cerevisiae mec2-1 strain, at 50.0 µM, active compounds read high
Method in brief: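 Vehicle-treated cultures served as reference for growth inhibition of compound-exposed mec2-1 yeast.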

[3] = NCI Yeast Anticancer Drug Screen. Data for the sgs1 mgt1 strain (AID 161);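 also: 0% = growth of cultures given vehicle only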; conditions: S. cerevisiae sgs1 mgt1 strain, at 50.0 µM, active compounds read high
Method in brief: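 Inhibition of yeast growth, normalised to vehicle-treated controls, is reported for a strain bearing genetic alterations in DNA damage repair.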

[4] = NCI Yeast Anticancer Drug Screen. Data for the cln2 rad14 strain (AID 165);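 also: 0% = growth equal to vehicle treated cultures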; conditions: S. cerevisiae cln2 rad14 strain, at 50.0 µM, active compounds read high
Method in brief: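 Each compound was tested on cln2 rad14 yeast. Inhibition of growth was calculated against vehicle-exposed controls.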

[5] = NCI Yeast Anticancer Drug Screen. Data for the bub3 strain (AID 167); conditions: S. cerevisiae bub3 mutant strain, at 50.0 µM, active compounds read high
Method in brief: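 Screening used yeast with an engineered genetic alteration affecting cell cycle control. Compound-exposed cultures were compared with vehicle cultures, and reduced growth was taken as inhibition.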

[6] = NCI Yeast Anticancer Drug Screen. Data for the mlh1 rad18 strain (AID 175); conditions: S. cerevisiae mlh1 rad18 strain growth inhibition; at 50.0 µM; active compounds read high
Method in brief: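 Vehicle-treated cultures served as the reference for growth inhibition in a yeast strain carrying DNA damage repair alterations exposed to each compound.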

Measured: growth inhibition

CCCN=C(NNC(N)=O)C(C)=O
inactive: [1] 24.9% | [2] 7.9% | [3] -4.35% | [4] 5.55% | [5] 15.7% | [6] -1.45%

CCCc1cc(=O)[nH]c(=S)[nH]1
inactive: [1] 34.6% | [2] -8.25% | [3] 1.7% | [4] 15.8% | [5] 11.2% | [6] 15.8%

Cc1cccc(N=Nc2c(C)nc(N)nc2C)c1C
inactive: [1] 4.35% | [2] 6.55% | [3] 2.1% | [4] -37.6% | [5] -13.6% | [6] 6.75%

CC(C)(C#CCOC(=O)c1ccc([N+](=O)[O-])cc1)OC(=O)c1ccc([N+](=O)[O-])cc1
inactive: [1] 9.25% | [2] -3.7% | [3] 18.5% | [4] 32.1% | [5] 1.5% | [6] 5.35%

NC(=O)C(Cc1ccccc1Cl)c1ccccc1 (stereo not given)
inactive: [1] -7.6% | [2] -2.9% | [3] -2.75% | [4] -43% | [5] -8.35% | [6] 12.7%

N=c1c2ccccc2c2ccccc2n1O
inactive: [1] 2.15% | [2] -5.05% | [3] -19.1% | [4] -11.4% | [5] -5.75% | [6] -19.4%

CN1C(c2ccncc2)=NCC12CCCCC2
inactive: [1] 17.2% | [2] 7.35% | [3] 3.6% | [4] 1.05% | [5] 13.2% | [6] -1.5%

COC(=O)C1O[C@H]1c1cccc[n+]1[O-] (mixture of isomers)
inactive: [1] -0.3% | [2] -3.15% | [3] 5.7% | [4] 11.8% | [5] -8.2% | [6] -0.9%

C=CCOC(=O)/C=C/C
inactive: [1] 7% | [2] 2.7% | [3] -4.05% | [4] -11.3% | [5] -2.55% | [6] -1.35%

Cc1c(/C=N/O)nc2ccccc2c1C(=O)O
inactive: [1] -15.1% | [2] -9.25% | [3] -6.5% | [4] -24.1% | [5] -3.85% | [6] -28.9%

OCC(O)C(OC1OC(CO)C(O)C(O)C1O)C(O)c1cnn(-c2ccccc2)n1 (stereo not given)
inactive: [1] -0.05% | [2] 8.6% | [3] -24.3% | [4] -14.7% | [5] -1.5% | [6] 15.2%

Cc1cc(C(C)(C)C)ccc1S(=O)(=O)/C=C/c1ccccc1
inactive: [1] -18.6% | [2] -23.1% | [3] -6.1% | [4] 0.45% | [5] -1.7% | [6] -26.1%

CCN(CC)CCN(C)C(O)(C(=O)c1ccccc1)C1CCCC1 (stereo not given)
inactive: [1] 8.9% | [2] 15.2% | [3] 2.3% | [4] -4.35% | [5] 0.45% | [6] 32%

[O-][n+]1ccccc1Cl
inactive: [1] 8.05% | [2] 9.9% | [3] 10.2% | [4] -14.4% | [5] 6.85% | [6] 16.4%

N#CC(C#N)=C(N)/C(C#N)=C/c1ccc2ccccc2n1
inactive: [1] -0.25% | [2] -11.2% | [3] -5.75% | [4] 12.8% | [5] -5.45% | [6] -12.2%

CCCC1([N+](=O)[O-])CCC(C)(O)C(C(C)=O)C1 (stereo not given)
inactive: [1] -4.3% | [2] -3.8% | [3] 0.9% | [4] -3.35% | [5] -4.8% | [6] 17.4%

COc1ccc(C23OCN(c4ccccc4)C2(c2ccc(OC)cc2)c2ccccc2N3C)cc1 (stereo not given)
inactive: [1] 4.15% | [2] -6.85% | [3] -25.4% | [4] -0.25% | [5] -2.25% | [6] 11.3%

NCCCCCS(=O)(=O)O
inactive: [1] 17.4% | [2] -1.15% | [3] -0.85% | [4] 4.05% | [5] -0.65% | [6] 8.65%

CCN1CCCC(N)C1 (stereo not given)
inactive: [1] -26.1% | [2] -23.2% | [3] -34.9% | [4] 11.8% | [5] -41.8% | [6] -27.9%

COc1ccc(/C=N/N2CN(C(CC(N)=O)C(=O)O)P(Nc3ncccn3)N=C2N)cc1OC (stereo not given)
inactive: [1] 7.55% | [2] -3.9% | [3] 0.4% | [4] -20.9% | [5] 6.65% | [6] 8.35%

Clc1nc(Cl)c2ncnc(Cl)c2n1
inactive: [1] -34.5% | [2] 16.1% | [3] -23.2% | [4] -11.4% | [5] -3.7% | [6] -5.7%

CCC/C(CC)=N\Nc1ccc([N+](=O)[O-])cc1[N+](=O)[O-]
inactive: [1] -6.9% | [2] 9.4% | [3] -2.35% | [4] 30.9% | [5] 12.9% | [6] -4.1%

Cc1ccc(S(=O)(=O)CCOC(=O)Nc2ccccc2)cc1
inactive: [1] 2.5% | [2] 12.6% | [3] 1.7% | [4] -12.4% | [5] -14.6% | [6] 11.5%

O=C(O)COc1ccc2ccccc2c1 (tested in a mixture with another compound)
inactive: [1] -36% | [2] -19.9% | [3] -26.3% | [4] -37.7% | [5] -0.1% | [6] -5.65%

COCCCNC1=C(C#N)C(=O)NC2(CCCC2)S1
inactive: [1] -35.6% | [2] -35.5% | [3] -18.5% | [4] -2.65% | [5] -30.8% | [6] -17.2%

O=C(O)c1ccc(Cl)cc1[N+](=O)[O-]
inactive: [1] 23.4% | [2] -8.5% | [3] 21.6% | [4] 19.9% | [5] 0.5% | [6] 25.1%

O=C1O/C(=C(\Br)c2cccc3ccccc23)c2ccccc21
inactive: [1] -18.1% | [2] -30.4% | [3] -34% | [4] 11.2% | [5] -27.6% | [6] -18.3%

O=C(Cc1ccc2cc3c(cc2c1)OCO3)NCCc1ccc2c(c1)OCO2
inactive: [1] 30.4% | [2] -8.4% | [3] 25.8% | [4] -11.2% | [5] -1.25% | [6] 8.8%

CCOC(=O)C(C)(C)c1cn(C)c2ccccc12
inactive: [1] -7.05% | [2] -9.9% | [3] -2.7% | [4] -4.8% | [5] -6.55% | [6] 7.4%

CC(C)c1cccc(C(C)C)c1NC(=O)C(=O)C1SC(=S)NC1=O (stereo not given)
inactive: [1] -23.6% | [2] -13.1% | [3] -18.9% | [4] 8.75% | [5] -11.3% | [6] -29.6%

C=C1C(=O)OC2/C=C(\C)C(O)C/C=C(/C)C(OC(=O)/C(C)=C\C)C(O)C12 (stereo not given)
inactive: [1] 13.9% | [2] -17.8% | [3] 7.2% | [4] 5.6% | [5] -12.8% | [6] 11.8%

CCCCNc1nc(C#N)c(N)s1
inactive: [1] 3.6% | [2] -3.35% | [3] -12.7% | [4] 11.3% | [5] 11.7% | [6] 8.55%

Nn1c(-c2ccccc2)n[nH]c1=O
inactive: [1] 18.7% | [2] -15.7% | [3] 16.5% | [4] 25.9% | [5] 3.25% | [6] 9.45%

NC(=O)C1CCCCC1C(=O)O (stereo not given)
inactive: [1] 1.5% | [2] 5% | [3] 6.65% | [4] -10.7% | [5] 4.6% | [6] 14.8%

COC(=O)Cc1onc(-c2ccccc2)c1[N+](=O)[O-]
inactive: [1] -17.3% | [2] -12.2% | [3] -4.8% | [4] 19.9% | [5] 28.9% | [6] 32%

CC(=O)OCC(=O)c1cc(C)n(C)c(=O)c1CN1C(=O)c2ccccc2C1=O
inactive: [1] -10.7% | [2] 9.05% | [3] 2.2% | [4] -36.3% | [5] 10.6% | [6] -12.7%

C=CCCCCCCCCCOC=O
inactive: [1] -12.1% | [2] -5.2% | [3] 1.25% | [4] -19.8% | [5] 34.3% | [6] 3.2%

CN(C)CCN(C)CCN(C)CCN(C)C
inactive: [1] -10.4% | [2] -25.8% | [3] 11.8% | [4] -6.75% | [5] 5.9% | [6] -6.7%

Cc1cc(C(N)=O)no1
inactive: [1] 1.5% | [2] -2.55% | [3] -5.7% | [4] -10% | [5] 3.9% | [6] -1.05%

O=C(O)C(CO)C(CO)C(=O)O (stereo not given)
inactive: [1] -12.9% | [2] -14.4% | [3] -7.05% | [4] -14.7% | [5] -22.8% | [6] -2.15%
